Assay outcomes from PubChem BioAssay.
RE007 growth inh – qHTS Assay for Inhibitors of the HIV-1 protein Vpr; S. pombe RE007 Vpr strain, BacTiter-Glo ATP luminescence, 24 h; Potency, µM (doses to about 92.2 µM), for the others: at the highest dose activity change, negative = less growth, usual class: inhibitors; 360,000 compounds, 0.21% hits; AID 651644, 2012; active = well fitted falling curve with a large enough effect; inconclusive = small, poorly fitted or top-dose-only effect; inactive = no such curve, though single readings can be large or run the other way; note: potency is the fitted concentration of half-maximal effect; % is set by controls: 0 for no effect and ±100 for the full control effect; nearly all actives have a fitted effect of over 50% in size
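Fission yeast RE007 carrying one integrated HIV-1 vpr copy, seeded at OD 0.01 in PMG+AL medium with 23 nL pinned compound. Grown 24 h at 30 degrees; viability read by BacTiter-Glo luminescence after 5 min.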
LmPK inh – qHTS Assay for Inhibitors of Leishmania Mexicana Pyruvate Kinase (LmPK) | purified LmPK, Kinase-Glo ATP luminescence, 1 h | 290,000 compounds, 0.37% hits | Potency, µM (series often up to 57.5 µM), for the others: top-dose activity change, negative = inhibition, most hits filed as inhibitors | AID 1721, 2009 | Q27686; note: potency is the fitted concentration of half-maximal effect; % is set by controls: 0 for no effect and ±100 for the full control effect
Target sequence (Q27686 whole entry, looked up): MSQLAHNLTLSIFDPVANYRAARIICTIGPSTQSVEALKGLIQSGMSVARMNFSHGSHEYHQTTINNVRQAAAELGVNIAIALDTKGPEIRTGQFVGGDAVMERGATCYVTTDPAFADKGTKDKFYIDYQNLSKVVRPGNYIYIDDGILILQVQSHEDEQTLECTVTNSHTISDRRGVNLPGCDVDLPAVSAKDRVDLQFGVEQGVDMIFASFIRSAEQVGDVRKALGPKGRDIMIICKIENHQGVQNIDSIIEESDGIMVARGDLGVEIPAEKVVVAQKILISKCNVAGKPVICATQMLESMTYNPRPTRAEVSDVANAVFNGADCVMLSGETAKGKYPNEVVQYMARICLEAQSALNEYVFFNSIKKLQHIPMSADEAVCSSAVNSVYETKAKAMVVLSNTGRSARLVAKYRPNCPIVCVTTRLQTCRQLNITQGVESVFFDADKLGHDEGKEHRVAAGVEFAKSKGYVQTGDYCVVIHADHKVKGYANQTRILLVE
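qHTS format; LmPK 0.1 nM; substrates PEP 0.5 mM and ADP 0.1 mM. One-hour room-temperature incubation, then coupled luciferase luminescence; 0.5 nM enzyme wells mark activation.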
Shiga inhibitor – A qHTS for Small Molecule Inhibitors of Shiga Toxin; Vero cells, Shiga toxin protein synthesis inhibition reporter; 290,000 compounds, 9.2% hits; inhibition, % at 38.7 µM; in the data active = inhibition mostly above about 28%, no sharp cut-off; inactive = mostly below about 43%; note: 0% is about no effect
CHX counter – Cycloheximide Counterscreen for Small Molecule Inhibitors of Shiga Toxin; cell reporter, cycloheximide protein synthesis inhibition counterscreen; max response, %; 300,000 compounds, 12% hits; AID 2314, 2010; in the data active = max response mostly above about 13%, no sharp cut-off; inactive = mostly below about 14%; note: read at 38.3 µM for the half of the compounds with a filed dose; 0% is about no effect
Giardia FBPA inh – qHTS Assay for Inhibitors of Fructose-1,6-bisphosphate Aldolase from Giardia Lamblia. A8B2U2. purified Giardia FBPA. Potency, µM (titrated, usually from 59.6 µM), for inactives: at the top dose activity, negative = inhibition, hits mostly inhibitors. 290,000 compounds, 0.71% hits. AID 2451, 2010; note: potency is the fitted concentration of half-maximal effect; % is set by controls: 0 for no effect and ±100 for the full control effect; nearly all actives have a fitted effect of over 55% in size
Target sequence (A8B2U2 whole entry, looked up): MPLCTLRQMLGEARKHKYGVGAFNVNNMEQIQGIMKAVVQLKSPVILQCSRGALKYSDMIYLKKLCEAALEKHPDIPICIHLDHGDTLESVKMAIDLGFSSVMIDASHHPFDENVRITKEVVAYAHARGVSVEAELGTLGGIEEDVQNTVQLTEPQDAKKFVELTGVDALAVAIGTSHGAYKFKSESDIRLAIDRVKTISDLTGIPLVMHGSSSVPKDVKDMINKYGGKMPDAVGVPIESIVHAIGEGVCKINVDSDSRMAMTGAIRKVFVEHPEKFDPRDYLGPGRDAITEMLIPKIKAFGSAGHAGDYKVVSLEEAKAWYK
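Giardia FBPA (40 nM reagent) was preincubated 10 min at RT with compound (up to 57.5 uM final), then substrate plus GAPDH/TPI/NAD/arsenate coupling system with diaphorase/resazurin was added; resorufin fluorescence (525/598 nm) was read after 20 min.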
Tb PYK inh – qHTS of Trypanosoma Brucei Inhibitors | pyruvate kinase (Trypanosoma brucei), Q57TT1 | TbPYK enzyme, Kinase-Glo Plus ATP luminescence, 45 min | Potency, µM (titrated, usually from 76.8 µM), for the others: at the highest dose activity, negative = inhibition, usual class: inhibitors | 410,000 compounds, 0.12% hits | AID 624173, 2012; note: potency is the fitted concentration of half-maximal effect; % is set by controls: 0 for no effect and ±100 for the full control effect; nearly all actives have a fitted effect of over 50% in size
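ADP (130 uM final) triggers the TbPYK reaction after compound addition; incubation is 45 min at room temperature. Kinase-Glo Plus is then added and luminescence imaged. Normalized data are fitted to concentration-effect curves.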
Numbers without * were called inactive; ? = inconclusive; / = no result given; [ ] = another dose, or the depositor's remark. Many of the other results were omitted from the sample, so hits are more common in it than they were. Unless noted, calls come from the whole dose curve; as a rule, active = well fitted curve in the direction sought with a large enough effect; inconclusive = small, poorly fitted or top-dose-only effect, or another doubt; inactive = no such curve, though single readings can be large; an effect the other way counts as inactive or inconclusive.

SMILES | RE007 growth inh | LmPK inh | Shiga inhibitor | CHX counter | Giardia FBPA inh | Tb PYK inh
CCCCNC(=O)CCC(=O)Nc1ccc2nc(N3CCCCC3)cc(C)c2c1 | -19.4% | 1.4% | 63.0* | 31.0* | -0.9% | 0.4%
CCOC(=O)C1CCN(C(=O)c2sc3nc(-c4ccccc4)cn3c2C)CC1 | 2.4% | 1.0% | -3.5 | -2.4 | 0.2% | 3.5%
Cc1cc(/C(N)=N/OC(=O)Nc2ccc(Cl)cc2)no1 | 5.6% | 0.6% | 55.5* | 26.9* | 0.4% | -1.8%
CCCCNC(=O)COC(=O)c1c2c(nc3ccccc13)/C(=C/c1cccs1)CC2 | 27.4% | -1.4% | 103.6* | 51.8* | -4.1% | -2.8%
CCc1ccccc1N/N=C(/C)c1c(O)cc(C)oc1=O | 1.5% | 1.8% | -6.3 | 1.1 | -10.8% | -4.0%
O=C(Nc1nccs1)c1cc([N+](=O)[O-])ccc1Cl | -0.2% | -7.2% | -3.5 | 3.1 | -27.5% | -2.2%
COc1ccc2c(c1)C(=O)[C@H](OC(=O)NCCOc1ccccc1)[C@@H](c1ccc(OC)c(Br)c1)O2 | / | / | / | / | -0.4% | /
Cc1ccc(C(=O)OCC(=O)N2CCOCC2)c(C)c1 | 0.9% | -0.8% | 38.7 | 18.2* | 2.1% | -3.5%
Cc1cc(/C=C(\C#N)C(=O)N2CCOCC2)c(C)n1C1CCCC1 | -5.5% | -6.3% | 25.6 | 26.4* | -4.5% | -4.4%
CN(C)Cc1c(-c2ccc(Cl)cc2)nc2ccccn12 | 4.1% | -0.3% | 126.2* | 45.2* | 3.6% | -1.4%
O=C(N/N=C/c1ccc(Br)s1)c1ccncc1 | 12.9% | 2.1% | -7.5 | 12.6 | -0.5% | -1.7%
Cc1cccc2nc(CSc3nnc4ccccn34)cn12 | 2.2% | -14.0% | 58.8* | 36.5* | -15.6% | 3.4%
CC[C@@H]1/C=C(\C)C[C@H](C)C[C@H](OC)[C@H]2O[C@@](O)(C(=O)C(=O)N3CCCC[C@H]3C(=O)O[C@H](/C(C)=C/[C@@H]3CC[C@H](Cl)[C@H](OC)C3)[C@H](C)[C@@H](O)CC1=O)[C@H](C)C[C@@H]2OC | / | / | / | / | / | -7.3%
CC(=O)C1CCCN(C(=O)c2ccc3nc(Cc4cccc(Cl)c4)oc3c2)C1 (configuration not stated) | -0.3% | -3.5% | 16.8 | 12.9* | / | 7.3%
CO[C@H]1COC(=O)C/C=C\[C@H](C)[C@@H](OC)COC(=O)C/C=C\[C@@H]1C | / | / | / | / | 3.1%[12.9 µM] | /
CCN(C(=O)c1cnc2ccc(C)cn2c1=O)c1ccccc1 | / | / | / | / | / | -9.7%
CC(NC(=O)c1noc2c1CCCCC2)c1ccccc1 (configuration not stated) | -17.5% | 0.9% | 45.5* | 32.6* | 1.5% | 0.7%
COc1ccccc1OCCNC(=O)c1ccc(C(C)(C)C)cc1 | -14.3% | / | / | / | / | -4.7%
C[n+]1c(/C=C/c2ccc3c(c2)OCO3)ccc2ccccc21 | -2.3% | 5.1% | 95.0* | 50.9* | -16.8% | -18.9%
Cn1c(O)c(/C=N/N2CCOCC2)c(=O)n(-c2ccccc2)c1=S | 1.6% | -2.9% | -10.5 | -0.4 | -8.7% | -0.8%
CC(C)NC(=O)/C(C#N)=C/c1ccc(N(C)C)o1 | -0.7% | 0.4% | 59.6* | 15.8* | -16.1% | -14.2%
Cc1ccc(CN2CCCn3nc(C(=O)NCCc4ccccc4Cl)cc3C2=O)cc1 | / | / | / | / | / | -3.1%
COc1cc(N2CCCC2)c(OC)cc1/C=c1/sc2nc3ccccc3n2c1=O | / | -6.6% | 13.1 | -2.4 | -14.8% | /
Cc1ccc(/C=N/N2C(=O)C3C(C2=O)C2C=CC3C23CC3)o1 (configuration not stated) | -5.5% | -1.2% | 13.6 | 17.6* | -6.9% | 3.1%
Cc1ccc(-n2c(=O)c3c4c(sc3n(Cc3cc(=O)n5cc(Cl)ccc5n3)c2=O)CCC4)cc1C | / | / | / | / | / | -5.0%
SMILES | RE007 growth inh | LmPK inh | Shiga inhibitor | CHX counter | Giardia FBPA inh | Tb PYK inh
Cc1cc(C(=O)CN2C(=O)NC(CC(C)C)C2=O)c(C)n1-c1ccccc1F (configuration not stated) | 15.0% | 5.6% | 158.7* | 47.2* | -0.5% | 3.7%
O=C1c2ccccc2C(=O)C1c1ccccn1 | -10.3% | ? | 33.7 | 29.7* | -4.6% | -4.3%
COc1ccc(C(=O)Nc2ccc(Nc3ccccc3)cc2)cc1[N+](=O)[O-] | -23.3% | 3.6% | -5.3 | -3.7 | -1.7% | 2.5%
CC(C)=N/N=c1\scc(C)n1Cc1ccco1 | -2.9% | 0.3% | -3.8 | -2.1 | -3.9% | 1.9%
CC(=O)N1c2ccccc2C(=O)C1N(C)c1ccc(C)cc1 (configuration not stated) | 4.4% | -3.1% | 44.6* | 32.8* | -26.0% | 1.8%
O=c1c2cc(N3CCOCC3)ccc2[nH]c(=S)n1Cc1ccccc1Cl | 11.0% | -5.1% | 2.7 | 3.7 | -19.7% | -8.3%
Cc1cc(SCC#N)n2nc(C)c(-c3ccccc3)c2n1 | -9.7% | 0.8% | 3.6 | 23.2 | 11.3% | -4.9%
O=C(CCCCl)NC(=S)Nc1ccc(CN2CCOCC2)cc1 | -8.8% | -0.1% | 48.1 | 12.7* | -5.8% | -10.7%
CC(=O)c1ccc(N2CCN(C(=O)c3ccc(Cn4c(=O)[nH]c5ccccc5c4=O)cc3)CC2)cc1 | / | / | / | / | / | 3.0%
O=c1c2ccccc2nc(COc2ccccc2)n1/N=C/c1ccc(O)c(O)c1 | 1.8% | -1.0% | 19.1 | 24.5* | -29.9% | -2.2%
O=C(Nc1ccc(Br)cc1F)c1ccncc1 | ? | -1.6% | 56.1* | 25.1* | 0.9% | -3.8%
O=C1c2ccccc2C(=O)N1Cc1nc(-c2ccccn2)no1 | 7.7% | 0.8% | 46.8* | 45.6* | 3.7% | -1.8%
Cc1cc(C)n2ncc(C(=O)Nc3cccc(O)c3)c2n1 | -10.3% | 2.9% | -18.1 | 9.6 | 0.2% | -5.4%
CCn1c(O)c(/C=C2\C=Nc3ccccc32)sc1=Nc1ccccc1 | -5.1% | 0.5% | 98.1* | 26.7* | -8.1% | -1.8%
Cc1ccc(OCc2cc(C(=O)N(C)Cc3cc(C4CC4)n[nH]3)no2)cc1C | 14.0% | 10.0% | 31.9 | 9.1 | 2.9% | 1.6%
CC(C)OC(=O)[C@@H]1CC[C@H](C)[C@@H](CCC[C@@H]2CC=C[C@H](CC#N)O2)O1 | / | / | / | / | 2.8% | /
CCC1(O)CC2CN(CCc3c([nH]c4ccccc34)[C@@](C(=O)OC)(c3cc4c(cc3OC)N(C=O)[C@H]3[C@](O)(C(=O)OC)[C@H](OC(C)=O)[C@]5(CC)C=CCN6CC[C@]43[C@@H]65)C2)C1 (some centres not stated) | / | / | / | / | / | -7.2%
COc1ccc(/C(N)=N/OC(=O)c2ccco2)cc1 | -22.3% | 11.2µM* | 21.0 | 7.1 | 0.4% | -19.6%
O=C(OCc1cccnc1)C1=Cc2ccccc2OC1 | -13.7% | -5.2% | 39.8* | 22.6 | 3.3% | 1.7%
Cn1cccc1C(=O)C(=O)Nc1ccc(F)c(F)c1 | -9.4% | -9.0% | 82.2* | 44.6* | -4.8% | 8.6%
C=CCC1(O)C=CCC2C3C4C(OC(C)(C)C)C2C1C34 (configuration not stated) | / | / | / | / | 0.0%[12.9 µM] | /
Cc1cc(C(=O)CSc2nc3ccccc3o2)c(C)n1C1CC1 | -5.9% | -1.0% | 26.7* | 52.9* | -7.5% | 1.3%
Cc1ccc(-c2noc(CSc3nc(N)cc(N)n3)n2)cc1 | -13.4% | -2.3% | 87.3* | 52.7* | -10.0% | 5.1%
Cc1n[nH]c(=O)n1-c1cccc(C(F)(F)F)c1 | 31.4% | -4.2% | -5.5 | -2.3 | 5.4% | 1.2%
CN1CCCC(OC(=O)c2ccc(C(C)(C)C)cc2)C1 (configuration not stated) | -0.2% | 5.2% | 28.3 | 17.8* | -15.0% | 1.2%
